Source: PubChem BioAssay (National Center for Advancing Translational Sciences (NCATS))
Cruzain inh noDet: blocks cruzain activity in detergent-free assay; P25779; purified cruzain, Z-FR-AMC fluorescence, no detergent; Potency, µM, without a hit: max response, negative = inhibition, most hits filed as inhibitors; 200,000 compounds, 2.3% hits; AID 1476;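 note: plate controls were enzyme without inhibitor for no effect and buffer without enzyme for full effect; nearly all actives have a fitted effect of over 40% in size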
Target sequence (P25779 123-467 limits assumed): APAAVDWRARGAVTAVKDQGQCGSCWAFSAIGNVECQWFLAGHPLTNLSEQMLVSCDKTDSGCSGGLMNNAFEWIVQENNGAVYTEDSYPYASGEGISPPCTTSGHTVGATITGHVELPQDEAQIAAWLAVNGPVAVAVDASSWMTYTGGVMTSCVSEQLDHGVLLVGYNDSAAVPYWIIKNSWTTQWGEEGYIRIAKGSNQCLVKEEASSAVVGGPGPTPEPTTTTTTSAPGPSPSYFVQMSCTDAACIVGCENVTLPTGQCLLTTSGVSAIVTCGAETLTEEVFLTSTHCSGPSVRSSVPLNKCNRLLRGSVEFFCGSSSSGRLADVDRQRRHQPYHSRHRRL
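Purified cruzain at 1.5 nM, pre-incubated 15 min with compound at room temperature in 100 mM sodium acetate pH 5.5, 5 mM DTT, 0.00005% Triton X-100. Reaction started with 2 uM Z-FR-AMC; AMC fluorescence increase over 60 s gives rate.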
Cruzain inh Det: blocks cruzain activity in presence of Triton detergent. purified cruzain, Z-FR-AMC fluorescence, 0.01% Triton. Potency, µM, without a hit: max response, negative = inhibition, hits mostly inhibitors. 200,000 compounds, 0.43% hits. AID 1478;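 note: plate controls were neutral wells for no effect and buffer without enzyme for full effect; nearly all actives have a fitted effect of over 40% in size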
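Steps: dispense cruzain (1.5 nM final) in acetate buffer pH 5.5 with DTT and 0.01% Triton X-100; pin-transfer compounds; incubate 15 min RT; add Z-FR-AMC (2 uM final); read fluorescence every 30 s, using the 60 s intensity change.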
* = called active by the depositor; ? = inconclusive. Hits are enriched below; roughly 2.4% of the tested compounds scored in any of these assays. Calls come from the whole dose curve; as a rule, active = well fitted curve in the direction sought with a large enough effect; inconclusive = small, poorly fitted or top-dose-only effect, or another doubt; inactive = no such curve, though single readings can be large; an effect the other way counts as inactive or inconclusive. Potency is the fitted concentration of half-maximal effect.

SMILES	Cruzain inh noDet	Cruzain inh Det
CCOC(=O)c1[nH]c(C)c(CCC(=O)Nc2ccccc2C(=O)OC)c1C	9%	0%
COC(=O)c1ccc(CS(=O)(=O)c2ccccc2C)o1	16µM*	3%
Cc1noc(C)c1C(=O)OCC(=O)NC(c1ccccc1)c1ccccc1	-5%	1%
Cc1cc(C)c2c(-c3ccc(-c4ccc(C(F)(F)F)cc4)cc3)cc(=O)oc2c1	25µM*	5%
CN1CCN(c2ncc3nc(-c4ccccc4)c(=O)n(-c4ccccc4)c3n2)CC1	?	25µM*
CCCc1cc(C(=O)Nc2sc(C)c(C)c2C(=O)OCC)no1	20µM*	-3%
O=S(=O)(Nc1nc2ccccc2nc1Nc1ccc(N2CCOCC2)cc1)c1cc(Cl)ccc1Cl	20µM*	-9%
C[C@H](N)c1nnc(SCC(=O)N(C)C)o1	2%	1%
CC(=O)c1ccc(NC(=O)COC(=O)c2c3c(nc4ccccc24)/C(=C\c2cccs2)CCC3)cc1	7.9µM*	5%
Cc1ccc(-n2c3nc(=O)n(C)c(=O)c-3cc3ccccc32)c(C)c1	-10%	8%
C/C(CCN1CCc2nc(-c3ccccc3)c(-c3ccccc3)cc2C1)=N\O[C@@H](C)c1cc(-c2c(C)cc(C)cc2C)no1	20µM*	-2%
COc1ccc(NC(=O)CSc2nc3c(c(=O)n2-c2ccccc2OC)SCC3)cc1	-8%	-3%
CCOC(=O)c1c(C)oc2nc(C)nc(NCC3CCN(Cc4cccc(Cl)c4)CC3)c12	-3%	0%
NC(=O)Cn1c(=O)n(-c2ccc(F)c(Cl)c2)c(=O)c2sc3ccccc3c21	4%	9%
CCc1cccc(NC(=O)Cn2c(=O)n3nc(-c4cccc(F)c4)nc3c3ccccc32)c1	-14%	-2%
CCC(=O)[C@@H](c1ccccc1)c1ccccn1	-8%	7%
COc1ccc(C)cc1Nc1nc(-c2c[nH]c3ccccc23)cs1	16µM*	-3%
Cc1csc(NC(=O)c2cc([N+](=O)[O-])cc([N+](=O)[O-])c2)n1	-15%	-7%
CCS(=O)(=O)N1Cc2ccccc2CC1C(=O)Nc1ccc(C)cc1 (configuration not stated)	?	-3%
CCOC(=O)c1cc2c(=O)n3ccccc3nc2n(CC2CCCO2)c1=NC(=O)c1cccc(C(F)(F)F)c1 (configuration not stated)	-5%	-20%
CCOC(=O)CSc1nc2ccccc2n1CC(=O)N(C(C)C)C(C)C	-8%	1%
CCOc1ccc(OC(=O)c2sc3ncn(Cc4cccc(F)c4)c(=O)c3c2C)cc1	-12%	0%
COc1cccc(-n2nnc(-c3nc(-c4ccccc4F)no3)c2C)c1	-1%	3%
COP(=O)(OC)c1nc(-c2cccc3ccccc23)oc1N1CCOCC1	15%	-17%
COc1cc(NC(=O)c2nn(-c3ccc(F)cc3)c(=O)n(C)c2=O)cc(OC)c1OC	-5%	-1%
SMILES	Cruzain inh noDet	Cruzain inh Det
COc1cc(OC)cc(C(=O)NCc2ccc3c(c2)CCN3C(=O)c2ccccc2)c1	28%	-2%
O=C(CSc1nccn1Cc1ccccc1)Nc1ccc2c(c1)OCO2	7%	-1%
CCOC(=O)c1ccc(N=Cc2nc(-c3ccccc3)oc2OC(C)=O)cc1	-27%	14µM*
CC(NC(=O)C1CCN(S(=O)(=O)c2cc([N+](=O)[O-])ccc2Cl)CC1)c1ccccc1 (configuration not stated)	-8%	-4%
COc1ccc(-c2nc3c(c(SCC(=O)N4CCCCC4)n2)Cc2c(CO)cnc(C)c2O3)cc1	9%	1%
COc1ccc(C2=C(C)C(=O)N(Cc3ccc(C(=O)NCc4cccc(C)c4)cc3)S2(=O)=O)cc1	25µM*	-19%
CCCCC(=O)OCC(=O)Nc1ccc(OC(F)F)cc1	-12%	1%
O=C(/C=C/c1cccs1)N1CCOCC1	6.3µM*	-6%
O=C(Nc1ccc(Cl)cc1)Nc1nnc(CSCc2ccc(Cl)cc2)s1	5µM*	1%
COC(=O)c1ccc(C(=O)NC(=S)Nc2nc3c(s2)CC(C)CC3)cc1 (configuration not stated)	6%	-3%
Cc1ccc(-c2nc3n(n2)C(=O)CC(c2ccc(Cl)cc2)S3)cc1 (configuration not stated)	-9%	-4%
COc1ccc(C(=O)N/N=C/c2ccc(OC)c(CN3CCN(c4ccc(F)cc4)CC3)c2)cc1	6%	-10%
CC12CCC(C(=O)N(CSC(=S)N/N=C\c3ccccc3)C1=O)C2(C)C (configuration not stated)	-1%	-3%
O=C(CSc1ncc2c(n1)-c1ccccc1N(Cc1ccc(Cl)cc1)S2(=O)=O)c1ccc(Cl)cc1	20µM*	4%
CCOC(=O)N1CCc2c(sc(NCc3ccc(N(C)C)cc3)c2C(=O)Nc2ccc(OC)cc2)C1	18%	0%
C/C(=N\Nc1nc(-c2cc(C)ccc2C)cs1)c1cc2c(ccc3ccccc32)oc1=O	7.9µM*	-8%
COc1ccc(OC)c(NC(=O)c2ccc(CN(c3cc(Cl)ccc3C)S(=O)(=O)c3ccccc3)cc2)c1	10µM*	3%
Cc1cc(C)n(CC(O)Cn2c3ccccc3c3ccccc32)c(=O)n1 (configuration not stated)	?	1%
Cc1cccc(C)c1-n1c(C)cc(/C=N/NC(N)=S)c1C	?	-16%
Cc1ccc(C)c(N2CCN(C(=O)C(C)n3c(C)c4cnn(-c5ccccc5)c(=O)c4c3C)CC2)c1 (configuration not stated)	-4%	-2%
CN(C)C(=O)CSc1nnc([C@@H](N)Cc2ccccc2)o1	25µM*	20µM*
COc1cc(-c2nnc(SCCOc3ccc(C)c(Cl)c3)o2)cc(OC)c1OC	?	7%
COc1ccc2c(c1)O[C@@H](c1cccc(C(F)(F)F)c1)[C@H](OC(=O)NS(=O)(=O)c1ccc(C)cc1)C2=O	13%	-7%
Cc1nn(-c2ccccc2)c(N2CCCC2)c1/C=N/NC(=O)c1cc(-c2cccnc2)nc2ccccc12	24%	-7%
Cc1noc(C)c1-c1cc(NC2CC2)ncn1	3%	1%
SMILES	Cruzain inh noDet	Cruzain inh Det
O=C(NCCC1=CCCCC1)c1ccc2c(c1)N(Cc1ccc(Cl)cc1)C(=O)c1ccccc1S2(=O)=O	32µM*	-1%
O=C(COc1ccc2ccccc2c1)NNC(=O)Cc1ccccc1	-2%	-4%
CCCn1c(=N)c(C(=O)NCc2cccnc2)cc2c(=O)n3cccc(C)c3nc21	3%	-2%
CC(C)(C)C(=O)Oc1cc(N)n(S(=O)(=O)c2ccc(F)cc2)n1	2%	-3%
COc1cccc(C(=O)c2c(N)c(-c3nc(-c4ccccc4)cs3)c3ccccn23)c1	10µM*	-2%
Cc1ccc(C)c(N2CCN(S(=O)(=O)c3cc(C(=O)Nc4cc(Cl)cc(Cl)c4)ccc3F)CC2)c1	-12%	0%
Cc1cccc2cc(C#N)c(SCC(=O)N3CCC(C)CC3)nc12	-13%	-11%
CCC1CCc2c(sc(NC(=O)C3c4ccccc4Oc4ccccc43)c2C(=O)OC)C1 (configuration not stated)	4µM*	1%
CCOC(=O)c1sc(NC(=O)C(CC)OC(=O)C(CC(C)C)NC(=O)c2ccccc2)nc1C (configuration not stated)	-7%	10µM*
CN1CCN(c2ncc3ncc(=O)n(CCc4ccccc4)c3n2)CC1	-22%	-8%
